Experimental data taken from PubChem BioAssay (EPA / NIEHS).
Calls of active or inactive are those of the source. The calls were made as follows: active = hit-call score of the fitted dose curve at least 0.9, where 1 is the maximum; inactive = score below 0.9.

Tests used:
Settings in all cases: mRNA level, 48 h; actives raise or lower the signal
[1] = read-out: growth arrest and DNA damage 45 (GADD45A), GADD45A (gene 1647); experiment: LTEA_HepaRG_GADD45A: Life Technologies and Expression Analysis (LTEA) Assay for growth arrest and DNA damage 45 (GADD45A) using HepaRG (AID 2283458)
Summary of the method: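 Human HepaRG liver cells are treated in duplicate for 48 h with chemicals in 0.5% DMSO, highest concentration 100 uM. Expression is read by qRT-PCR and analyzed in both directions against vehicle.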

[2] = read-out: Forkhead box O3 (FOXO3), FOXO3 (gene 2309); experiment: LTEA_HepaRG_FOXO3: Life Technologies and Expression Analysis (LTEA) Assay for Forkhead box O3 (FOXO3) using HepaRG (AID 2283459)
Summary of the method: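 Differentiated human HepaRG cells in serum-free induction medium were exposed in duplicate for 48 h to eight half-log concentrations up to 100 uM in 0.5% DMSO. FOXO3 mRNA was quantified by qRT-PCR, normalized to ACTB, GAPDH and POLR2A, with bidirectional fitting versus DMSO.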

[3] = read-out: growth arrest and DNA damage 45 (GADD45B), GADD45B (gene 4616); experiment: LTEA_HepaRG_GADD45B: Life Technologies and Expression Analysis (LTEA) Assay for growth arrest and DNA damage 45 (GADD45B) using HepaRG (AID 2283461)
Summary of the method: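 qRT-PCR read-out (Fluidigm TaqMan, housekeeping-normalized) of mRNA change in human HepaRG cells after 48 h chemical exposure; 8-point curve, top 100 uM, half-log steps, 0.5% DMSO vehicle; gain or loss fitted relative to DMSO baseline.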

[4] = read-out: ABC Transporter (ABCC3), ABCC3 (gene 8714); experiment: LTEA_HepaRG_ABCC3: Life Technologies and Expression Analysis (LTEA) Assay for ABC Transporter (ABCC3) using HepaRG (AID 2283462)
Summary of the method: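 qRT-PCR read-out of ABCC3 transcript, normalized to three housekeeping genes (ACTB, GAPDH, POLR2A), after 48 h chemical exposure of human HepaRG cells. Eight half-log concentrations, highest 100 uM, in 0.5% DMSO; gain or loss fitted relative to DMSO baseline.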

[5] = read-out: ABC Transporter (ABCB11), ABCB11 (gene 8647); experiment: LTEA_HepaRG_ABCB11: Life Technologies and Expression Analysis (LTEA) Assay for ABC Transporter (ABCB11) using HepaRG (AID 2283463)
Summary of the method: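 Differentiated human HepaRG cells were exposed for 48 h in serum-free induction medium to eight half-log concentrations up to 100 uM in 0.5% DMSO. ABCB11 mRNA was quantified by qRT-PCR, normalized to ACTB, GAPDH and POLR2A, and fitted bidirectionally versus DMSO.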

[6] = read-out: ATP-citrate lyase (ACLY), ACLY (gene 47); experiment: LTEA_HepaRG_ACLY: Life Technologies and Expression Analysis (LTEA) Assay for ATP-citrate lyase (ACLY) using HepaRG (AID 2283466)
Summary of the method: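 Differentiated human HepaRG cells in serum-free induction medium exposed 48 h, in duplicate, to eight half-log concentrations from 100 uM top in 0.5% DMSO; ACLY mRNA measured by qRT-PCR, normalized to ACTB, GAPDH, POLR2A, fitted bidirectionally versus DMSO.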

[7] = read-out: Alkaline Phosphatase, Placental (ALPP) gene, ALPP (gene 250); experiment: LTEA_HepaRG_ALPP: Life Technologies and Expression Analysis (LTEA) Assay for Alkaline Phosphatase, Placental (ALPP) gene using HepaRG (AID 2283468)
Summary of the method: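 qRT-PCR readout of ALPP mRNA (Fluidigm TaqMan), normalized to ACTB/GAPDH/POLR2A, after 48 h chemical exposure of HepaRG cells; 8-point half-log series, top 100 uM, 0.5% DMSO vehicle. Bidirectional curve fit versus DMSO baseline.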

[8] = read-out: Bcl-2 (BAD) gene, BAD (gene 572); experiment: LTEA_HepaRG_BAD: Life Technologies and Expression Analysis (LTEA) Assay for Bcl-2 (BAD) gene using HepaRG (AID 2283469)
Summary of the method: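 Differentiated human HepaRG cells in serum-free induction medium were exposed in duplicate for 48 h to eight concentrations (top 100 uM, half-log steps, 0.5% DMSO). BAD mRNA was quantified by qRT-PCR normalised to ACTB, GAPDH and POLR2A, with bidirectional fitting versus DMSO.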

[9] = read-out: Bcl-2 (BAX) gene, BAX (gene 581); experiment: LTEA_HepaRG_BAX: Life Technologies and Expression Analysis (LTEA) Assay for Bcl-2 (BAX) gene using HepaRG (AID 2283470)
Summary of the method: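 Concentration-response endpoint fitted in both directions relative to 0.5% DMSO vehicle. Human HepaRG cultures receive test chemicals for 48 h at up to 100 uM; BAX mRNA is quantified by qRT-PCR against housekeeping genes.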

[10] = read-out: adenosine kinase (ADK) gene, ADK (gene 132); experiment: LTEA_HepaRG_ADK: Life Technologies and Expression Analysis (LTEA) Assay for adenosine kinase (ADK) gene using HepaRG (AID 2283471)
Summary of the method: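 HepaRG (human liver), 48 h chemical exposure, 8-pt half-log series, top 100 uM, 0.5% DMSO vehicle. Readout: ADK mRNA by qRT-PCR vs housekeeping genes; bidirectional curve fit relative to DMSO baseline.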

[11] = read-out: Alpha-fetoprotein (AFP) gene, AFP (gene 174); experiment: LTEA_HepaRG_AFP: Life Technologies and Expression Analysis (LTEA) Assay for Alpha-fetoprotein (AFP) gene using HepaRG (AID 2283472)
Summary of the method: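 After a 48 h plating period, cells are moved to serum-free induction medium and dosed in duplicate (100 uM maximum, half-log dilutions, 0.5% DMSO) for another 48 h. Total RNA goes to TaqMan qRT-PCR; AFP signal is housekeeping-normalized.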

[12] = read-out: BCL2L11 (gene 10018); experiment: LTEA_HepaRG_BCL2L11: Life Technologies and Expression Analysis (LTEA) Assay for Bcl-2 (BCL2L11) gene using HepaRG (AID 2283473)
Summary of the method: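 HepaRG, 48 h exposure, 8-pt half-log series from 100 uM in 0.5% DMSO, duplicates; qRT-PCR (Fluidigm TaqMan) for BCL2L11, housekeeping-normalized; bidirectional curve fit relative to DMSO baseline.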

[13] = read-out: Apolipoprotein A-V (APOA5) gene, APOA5 (gene 116519); experiment: LTEA_HepaRG_APOA5: Life Technologies and Expression Analysis (LTEA) Assay for Apolipoprotein A-V (APOA5) gene using HepaRG (AID 2283474)
Summary of the method: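 HepaRG, 48 h chemical exposure in serum-free induction medium, 8-pt half-log series (top 100 uM), 0.5% DMSO vehicle, duplicates. Readout: APOA5 mRNA by qRT-PCR, housekeeping-normalized; bidirectional fit vs DMSO baseline.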

[14] = read-out: Apoptosis regulator Bcl-2 (Homo sapiens) (UniProt P10415); experiment: LTEA_HepaRG_BCL2: Life Technologies and Expression Analysis (LTEA) Assay for Bcl-2 gene using HepaRG (AID 2283475)
Summary of the method: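 Expression change of BCL2 mRNA in HepaRG after 48 h dosing, quantified by TaqMan qRT-PCR against three endogenous controls. Concentration-response used eight points up to 100 uM, vehicle 0.5% DMSO.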

[15] = read-out: Caspase-3 (Homo sapiens) (UniProt P42574); experiment: LTEA_HepaRG_CASP3: Life Technologies and Expression Analysis (LTEA) Assay for cysteine-aspartic acid protease (CASP3) using HepaRG (AID 2283477)
Summary of the method: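 HepaRG, 48 h exposure, 8 conc. (top 100 uM, half-log steps, duplicate), 0.5% DMSO vehicle; qRT-PCR of CASP3 transcript, housekeeping-normalised (ACTB/GAPDH/POLR2A); bidirectional curve fit vs DMSO baseline.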

[16] = read-out: ABC Transporter (ABCC2), ABCC2 (gene 1244); experiment: LTEA_HepaRG_ABCC2: Life Technologies and Expression Analysis (LTEA) Assay for ABC Transporter (ABCC2) using HepaRG (AID 2283464)
Summary of the method: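 qRT-PCR (TaqMan, Fluidigm array) read-out of ABCC2 mRNA, normalized to three housekeeping genes. Differentiated HepaRG cells were treated 48 h in serum-free induction medium with 8-point half-log series from 100 uM in 0.5% DMSO; curves fitted bidirectionally relative to DMSO.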

[17] = read-out: Broad substrate specificity ATP-binding cassette transporter ABCG2 (Homo sapiens) (UniProt Q9UNQ0); experiment: LTEA_HepaRG_ABCG2: Life Technologies and Expression Analysis (LTEA) Assay for ABC Transporter (ABCG2) using HepaRG (AID 2283465)
Summary of the method: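 Differentiated HepaRG cells in serum-free induction medium were exposed for 48 h, in duplicate, to eight half-log concentrations up to 100 uM in 0.5% DMSO. ABCG2 mRNA was measured by TaqMan qRT-PCR, normalized to ACTB, GAPDH and POLR2A, and fitted bidirectionally versus DMSO.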

[18] = read-out: Peroxisomal acyl-coenzyme A oxidase 1 (ACOX1) gene, ACOX1 (gene 51); experiment: LTEA_HepaRG_ACOX1: Life Technologies and Expression Analysis (LTEA) Assay for Peroxisomal acyl-coenzyme A oxidase 1 (ACOX1) gene using HepaRG (AID 2283467)
Summary of the method: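 Differentiated human HepaRG cells were exposed in duplicate for 48 h in serum-free induction medium to eight half-log concentrations up to 100 uM in 0.5% DMSO. ACOX1 mRNA was then quantified by TaqMan qRT-PCR, normalized to ACTB, GAPDH and POLR2A.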

[19] = read-out: Bcl-2 (BID) gene, BID (gene 637); experiment: LTEA_HepaRG_BID: Life Technologies and Expression Analysis (LTEA) Assay for Bcl-2 (BID) gene using HepaRG (AID 2283476)
Summary of the method: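 Gain or loss of BID expression is fitted relative to 0.5% DMSO vehicle. Human HepaRG liver cells received a 48 h chemical exposure over an eight-point concentration range.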

Measured: AC50

Sequence of Apoptosis regulator Bcl-2 (Homo sapiens) (P10415 whole entry, looked up): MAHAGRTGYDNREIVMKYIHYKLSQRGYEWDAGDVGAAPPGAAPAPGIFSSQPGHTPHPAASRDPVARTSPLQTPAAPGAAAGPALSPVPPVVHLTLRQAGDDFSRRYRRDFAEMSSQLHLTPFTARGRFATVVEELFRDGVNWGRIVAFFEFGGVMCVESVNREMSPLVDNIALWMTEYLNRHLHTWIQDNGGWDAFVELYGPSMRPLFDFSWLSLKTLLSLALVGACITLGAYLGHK
Sequence of Caspase-3 (Homo sapiens) (P42574 whole entry, looked up): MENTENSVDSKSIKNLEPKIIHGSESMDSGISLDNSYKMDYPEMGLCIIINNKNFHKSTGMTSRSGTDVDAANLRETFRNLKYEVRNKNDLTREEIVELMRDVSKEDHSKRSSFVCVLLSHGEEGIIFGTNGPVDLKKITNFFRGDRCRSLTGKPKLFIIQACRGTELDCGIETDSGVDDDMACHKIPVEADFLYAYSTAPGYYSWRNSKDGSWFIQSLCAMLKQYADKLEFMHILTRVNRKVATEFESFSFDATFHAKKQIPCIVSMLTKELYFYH
Sequence of Broad substrate specificity ATP-binding cassette transporter ABCG2 (Homo sapiens) (Q9UNQ0 whole entry, looked up): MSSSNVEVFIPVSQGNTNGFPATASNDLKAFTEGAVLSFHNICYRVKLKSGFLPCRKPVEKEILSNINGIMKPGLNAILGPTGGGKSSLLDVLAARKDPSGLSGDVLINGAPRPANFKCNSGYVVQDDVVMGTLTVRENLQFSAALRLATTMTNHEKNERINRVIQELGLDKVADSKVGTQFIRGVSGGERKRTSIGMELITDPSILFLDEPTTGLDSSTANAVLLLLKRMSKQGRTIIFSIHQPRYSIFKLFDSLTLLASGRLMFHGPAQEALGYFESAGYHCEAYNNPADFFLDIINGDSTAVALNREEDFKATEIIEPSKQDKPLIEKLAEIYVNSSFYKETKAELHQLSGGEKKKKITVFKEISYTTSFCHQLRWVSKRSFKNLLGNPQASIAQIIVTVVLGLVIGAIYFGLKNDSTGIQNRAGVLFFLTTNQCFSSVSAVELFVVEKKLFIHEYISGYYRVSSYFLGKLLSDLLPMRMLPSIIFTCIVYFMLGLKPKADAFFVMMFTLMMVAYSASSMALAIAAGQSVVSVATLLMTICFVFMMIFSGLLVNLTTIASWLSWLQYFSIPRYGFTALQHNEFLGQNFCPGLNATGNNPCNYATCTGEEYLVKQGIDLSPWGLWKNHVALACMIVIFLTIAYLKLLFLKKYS

CC1(C)NC(=O)NC1=O
not listed: [16] | [17] | [18] | [19]
inactive: all other assays above

COc1ccc(S(=O)(=O)N2C(=O)[C@@](c3ccccc3OC)(N3C[C@H](O)C[C@H]3C(=O)N(C)C)c3cc(Cl)ccc32)c(OC)c1
inactive: [2] | [3] | [8]
active: [1] 87.9 µM | [5] 14.9 µM | [16] 31.4 µM | [7] 29.5 µM | [9] 19 µM | [10] 12.1 µM | [11] 29.4 µM | [12] 63.4 µM | [13] 38.5 µM | [14] 50 µM | [15] 12.2 µM

CCCCC(CC)COC(=O)CC(C(=O)OCC(CC)CCCC)S(=O)(=O)O (centres undefined)
active: [1] 93.9 µM | [2] 79.8 µM | [3] 82.2 µM | [16] 89.2 µM | [18] 79.9 µM | [8] 80.7 µM | [10] 81.6 µM | [19] 50 µM | [15] 81 µM
inactive: [5] | [17] | [7] | [9] | [11] | [12] | [13] | [14]

COc1ccc2c(c1)c(CC(=O)O)c(C)n2C(=O)c1ccc(Cl)cc1
not listed: [4] | [5] | [17]
inactive: all other assays above

O=c1c(O)c(-c2ccc(O)c(O)c2)oc2cc(O)cc(O)c12
active: [5] 76.7 µM | [11] 79 µM
not listed: [4] | [6] | [16] | [18]
inactive: all other assays above

CCCCCC(=O)O
not listed: [16] | [17] | [18]
inactive: all other assays above

CCCCCCOCCO
not listed: [4] | [6] | [17]
inactive: all other assays above
